# Laboratory results reported in PubChem BioAssay (NCI).
# The panel holds about 79,000 compounds, 15% with a hit somewhere; the sample as a whole holds those more often. Active and inactive are the calls of the source. No stated cut-off is given here; in the data, active means growth inhibition above about 70%; inactive means the rest.
# Assays:
# [1] = NCI Yeast Anticancer Drug Screen. Data for the mlh1 strain (AID 171);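 further: 0% = growth of vehicle-treated control cultures of the same strain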; conditions: S. cerevisiae mlh1 strain growth inhibition, stronger effect = higher value
# Summary of the method: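 Here the genetically defined yeast mutant is grown with each compound, and the extent to which its growth falls below that of vehicle-exposed cells is reported.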
# [2] = NCI Yeast Anticancer Drug Screen. Data for the sgs1 strain (AID 173);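 further: 0% = growth of vehicle-only control cultures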; conditions: S. cerevisiae sgs1 mutant, stronger effect = higher value
# Summary of the method: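 Relative growth inhibition, referenced to vehicle, was determined in a yeast strain with a defined alteration affecting DNA damage repair or cell cycle control after compound exposure.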
# [3] = NCI Yeast Anticancer Drug Screen. Data for the mlh1 rad18 strain (AID 175); conditions: S. cerevisiae mlh1 rad18 strain growth inhibition, stronger effect = higher value
# Summary of the method: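 In this whole-cell yeast screen, a strain with altered DNA damage repair is challenged with compound, and its growth is measured against matched vehicle-treated controls.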
# [4] = NCI Yeast Anticancer Drug Screen. Data for the rad18 strain (AID 177); conditions: S. cerevisiae rad18 mutant growth inhibition, stronger effect = higher value
# Summary of the method: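 Screen uses a yeast strain with a defined lesion in DNA damage repair; compound effect is read as loss of growth compared to untreated vehicle cultures.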
# [5] = NCI Yeast Anticancer Drug Screen. Data for the rad52 strain (AID 147);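 further: 0% = growth of vehicle-treated control cultures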; conditions: S. cerevisiae rad52 mutant growth inhibition, stronger effect = higher value
# Summary of the method: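 Measured: yeast growth inhibition. System: strain with a defined DNA damage repair alteration. Reference: vehicle-treated control cultures.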
# [6] = NCI Yeast Anticancer Drug Screen. Data for the rad50EPP+ strain (AID 151);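 further: 0% = growth of vehicle-treated control cultures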; conditions: S. cerevisiae rad50 mutant strain, stronger effect = higher value
# Summary of the method: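 One strain with a rad50 alteration (rad50EPP+) was compound-treated, its growth then compared to that of vehicle controls.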
# [7] = NCI Yeast Anticancer Drug Screen. Data for the rad50 strain (AID 155);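 further: 0% = growth of vehicle-only cultures of the same strain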; conditions: S. cerevisiae rad50 strain growth inhibition, stronger effect = higher value
# Summary of the method: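 Relative growth inhibition (compound vs vehicle) was measured in yeast with a defined repair-gene alteration.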
# [8] = NCI Yeast Anticancer Drug Screen. Data for the mec2-1 strain (AID 157); conditions: S. cerevisiae mec2-1 strain, stronger effect = higher value
# Summary of the method: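 Test agents were screened against the mec2-1 yeast strain, with defined DNA repair or cell cycle alteration. Growth was scored as inhibition against vehicle-only controls.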
# [9] = NCI Yeast Anticancer Drug Screen. Data for the rad14 strain (AID 159);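 further: 0% = growth of vehicle-treated control cultures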; conditions: S. cerevisiae rad14 strain growth inhibition, stronger effect = higher value
# Summary of the method: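 Screen for anticancer potential: a yeast strain altered in DNA damage repair is grown with compound, and reduced growth is quantified against vehicle controls.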
# [10] = NCI Yeast Anticancer Drug Screen. Data for the sgs1 mgt1 strain (AID 161);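 further: 0% = growth of cultures given vehicle only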; conditions: S. cerevisiae sgs1 mgt1 strain, stronger effect = higher value
# Summary of the method: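 Inhibition of yeast growth, normalised to vehicle-treated controls, is reported for a strain bearing genetic alterations in DNA damage repair.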
# [11] = NCI Yeast Anticancer Drug Screen. Data for the CLN2oe strain (AID 163);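 further: 0% = growth of vehicle-only control cultures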; conditions: S. cerevisiae CLN2oe strain, stronger effect = higher value
# Summary of the method: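 Here, growth inhibition in a cell-cycle-altered yeast strain after compound exposure was quantified against vehicle control growth.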
# [12] = NCI Yeast Anticancer Drug Screen. Data for the cln2 rad14 strain (AID 165);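 further: 0% = growth equal to vehicle treated cultures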; conditions: S. cerevisiae cln2 rad14 strain, stronger effect = higher value
# Summary of the method: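 Growth of compound-exposed yeast (cln2 rad14 genotype) measured and expressed as inhibition relative to vehicle.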
# [13] = NCI Yeast Anticancer Drug Screen. Data for the bub3 strain (AID 167); conditions: S. cerevisiae bub3 mutant strain, stronger effect = higher value
# Summary of the method: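 Screening used yeast with an engineered genetic alteration affecting cell cycle control. Compound-exposed cultures were compared with vehicle cultures, and reduced growth was taken as inhibition.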
# [14] = NCI Yeast Anticancer Drug Screen. Data for the wt2 strain (AID 169);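 further: 0% = growth of vehicle-treated yeast cultures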; conditions: S. cerevisiae wt2 strain growth inhibition, stronger effect = higher value
# Summary of the method: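 Genetically defined yeast strains from a DNA-repair/cell-cycle panel were used. Compound-exposed yeast growth was measured, and the inhibition was calculated relative to vehicle treatment.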
# [15] = at 5.0 µM (retest, dose inferred, filed as 0.5)
# [16] = at 50.0 µM (retest, dose inferred, filed as 5.0)
smiles,measurement,setting,value
CC(=O)[C@]1(O)Cc2c(O)c3c(c(O)c2[C@@H](OC2CC(N)C(O)C(C)O2)C1)C(=O)c1c(OCc2ccccc2)cccc1C3=O (stereo not given in full),growth inhibition,[1]; at 1.2 µM,-2% (inactive)
same,growth inhibition,[1]; at 3.7 µM,-1% (inactive)
same,growth inhibition,[1]; at 11.0 µM,6% (inactive)
same,growth inhibition,[1]; at 33.0 µM,23% (inactive)
same,growth inhibition,[1]; at 100.0 µM,61% (inactive)
same,growth inhibition,[2]; at 1.2 µM,8% (inactive)
same,growth inhibition,[2]; at 3.7 µM,4% (inactive)
same,growth inhibition,[2]; at 11.0 µM,22% (inactive)
same,growth inhibition,[2]; at 33.0 µM,19% (inactive)
same,growth inhibition,[2]; at 100.0 µM,53% (inactive)
same,growth inhibition,[3]; [15],-4% (inactive)
same,growth inhibition,[3]; [16],46% (inactive)
same,growth inhibition,[4]; at 1.2 µM,2% (inactive)
same,growth inhibition,[4]; at 3.7 µM,7% (inactive)
same,growth inhibition,[4]; at 11.0 µM,9% (inactive)
same,growth inhibition,[4]; at 33.0 µM,20% (inactive)
same,growth inhibition,[4]; at 100.0 µM,55% (inactive)
Cc1cccc2c1N=C(C(F)(F)F)CC2=O,growth inhibition,[5]; at 1.2 µM,4% (inactive)
same,growth inhibition,[5]; at 3.7 µM,7% (inactive)
same,growth inhibition,[5]; at 11.0 µM,10% (inactive)
same,growth inhibition,[5]; at 33.0 µM,20% (inactive)
same,growth inhibition,[5]; at 100.0 µM,46% (inactive)
same,growth inhibition,[6]; at 1.2 µM,2% (inactive)
same,growth inhibition,[6]; at 3.7 µM,3% (inactive)
same,growth inhibition,[6]; at 11.0 µM,10% (inactive)
same,growth inhibition,[6]; at 33.0 µM,33% (inactive)
same,growth inhibition,[6]; at 100.0 µM,48% (inactive)
same,growth inhibition,[7]; at 1.2 µM,9% (inactive)
same,growth inhibition,[7]; at 3.7 µM,15% (inactive)
same,growth inhibition,[7]; [15],-120% (inactive)
same,growth inhibition,[7]; at 11.0 µM,23% (inactive)
same,growth inhibition,[7]; at 33.0 µM,24% (inactive)
same,growth inhibition,[7]; [16],9% (inactive)
same,growth inhibition,[7]; at 50.0 µM,43.7% (inactive)
same,growth inhibition,[7]; at 100.0 µM,46% (inactive)
same,growth inhibition,[8]; at 1.2 µM,2% (inactive)
same,growth inhibition,[8]; at 3.7 µM,1% (inactive)
same,growth inhibition,[8]; [15],-43% (inactive)
same,growth inhibition,[8]; at 11.0 µM,-5% (inactive)
same,growth inhibition,[8]; at 33.0 µM,9% (inactive)
same,growth inhibition,[8]; [16],40% (inactive)
same,growth inhibition,[8]; at 50.0 µM,35% (inactive)
same,growth inhibition,[8]; at 100.0 µM,54% (inactive)
same,growth inhibition,[9]; at 1.2 µM,3% (inactive)
same,growth inhibition,[9]; at 3.7 µM,-5% (inactive)
same,growth inhibition,[9]; at 11.0 µM,0% (inactive)
same,growth inhibition,[9]; at 33.0 µM,7% (inactive)
same,growth inhibition,[9]; at 100.0 µM,39% (inactive)
same,growth inhibition,[10]; [15],-44% (inactive)
same,growth inhibition,[10]; [16],65% (inactive)
same,growth inhibition,[10]; at 50.0 µM,45% (inactive)
same,growth inhibition,[11]; at 1.2 µM,-5% (inactive)
same,growth inhibition,[11]; at 3.7 µM,-3% (inactive)
same,growth inhibition,[11]; at 11.0 µM,3% (inactive)
same,growth inhibition,[11]; at 33.0 µM,8% (inactive)
same,growth inhibition,[11]; at 100.0 µM,43% (inactive)
same,growth inhibition,[12]; [15],-49% (inactive)
same,growth inhibition,[12]; [16],45% (inactive)
same,growth inhibition,[12]; at 50.0 µM,49.6% (inactive)
same,growth inhibition,[13]; at 1.2 µM,-2% (inactive)
same,growth inhibition,[13]; at 3.7 µM,-2% (inactive)
same,growth inhibition,[13]; [15],-61% (inactive)
same,growth inhibition,[13]; at 11.0 µM,-1% (inactive)
same,growth inhibition,[13]; at 33.0 µM,1% (inactive)
same,growth inhibition,[13]; [16],33% (inactive)
same,growth inhibition,[13]; at 50.0 µM,25% (inactive)
same,growth inhibition,[13]; at 100.0 µM,37% (inactive)
same,growth inhibition,[14]; at 1.2 µM,-2% (inactive)
same,growth inhibition,[14]; at 3.7 µM,-2% (inactive)
same,growth inhibition,[14]; at 11.0 µM,-1% (inactive)
same,growth inhibition,[14]; at 33.0 µM,6% (inactive)
same,growth inhibition,[14]; at 100.0 µM,40% (inactive)
same,growth inhibition,[1]; at 1.2 µM,-1% (inactive)
same,growth inhibition,[1]; at 3.7 µM,2% (inactive)
same,growth inhibition,[1]; at 11.0 µM,1% (inactive)
same,growth inhibition,[1]; at 33.0 µM,8% (inactive)
same,growth inhibition,[1]; at 100.0 µM,38% (inactive)
same,growth inhibition,[2]; at 1.2 µM,1% (inactive)
same,growth inhibition,[2]; at 3.7 µM,-2% (inactive)
same,growth inhibition,[2]; at 11.0 µM,0% (inactive)
same,growth inhibition,[2]; at 33.0 µM,27% (inactive)
same,growth inhibition,[2]; at 100.0 µM,48% (inactive)
same,growth inhibition,[3]; [15],-100% (inactive)
same,growth inhibition,[3]; [16],71% (active)
same,growth inhibition,[3]; at 50.0 µM,76.8% (active)
